Bioassay records: PubChem, Johns Hopkins Ion Channel Center
KCNQ2 inh – rat KCNQ2 potassium channel inhibitors, primary screen, cell-based, CHO-K1, FluxOR thallium flux, B-score; AID 2156, 2009; 310,000 compounds, 1.1% hits; 20 min; hits give low values; Potassium voltage-gated channel subfamily KQT member 2 (Rattus norvegicus), O88943; B-score at 10 µM;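 active = fluorescence ratio B-score at most minus 3 library SDs, with starting brightness B-score within 2 library SDs, cut at about -5.5 in these data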
Target sequence (O88943 whole entry, looked up): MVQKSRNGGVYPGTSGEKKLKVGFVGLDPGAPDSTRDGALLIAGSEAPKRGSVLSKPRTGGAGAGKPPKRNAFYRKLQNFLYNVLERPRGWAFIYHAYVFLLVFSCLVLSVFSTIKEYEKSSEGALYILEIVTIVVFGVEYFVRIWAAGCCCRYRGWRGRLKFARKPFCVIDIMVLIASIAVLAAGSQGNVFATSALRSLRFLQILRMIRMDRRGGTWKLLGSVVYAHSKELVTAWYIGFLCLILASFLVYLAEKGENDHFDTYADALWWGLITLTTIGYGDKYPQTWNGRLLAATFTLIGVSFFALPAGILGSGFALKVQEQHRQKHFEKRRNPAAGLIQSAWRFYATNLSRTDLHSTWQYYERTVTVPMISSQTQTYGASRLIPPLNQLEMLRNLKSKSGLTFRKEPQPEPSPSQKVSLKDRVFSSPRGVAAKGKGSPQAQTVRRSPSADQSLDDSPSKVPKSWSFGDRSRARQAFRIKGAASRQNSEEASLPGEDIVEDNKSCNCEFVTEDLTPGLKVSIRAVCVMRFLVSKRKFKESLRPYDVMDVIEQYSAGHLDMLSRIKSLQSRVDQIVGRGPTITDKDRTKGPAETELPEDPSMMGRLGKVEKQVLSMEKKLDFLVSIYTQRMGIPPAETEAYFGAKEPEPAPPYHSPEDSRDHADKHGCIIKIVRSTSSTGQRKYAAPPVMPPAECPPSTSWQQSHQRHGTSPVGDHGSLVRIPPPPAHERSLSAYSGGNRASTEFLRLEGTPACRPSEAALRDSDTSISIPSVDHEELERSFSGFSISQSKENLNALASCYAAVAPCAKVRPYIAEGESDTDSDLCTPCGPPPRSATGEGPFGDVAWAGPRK
KCNQ2 enhance – potentiators of rat KCNQ2 potassium channel | Potassium voltage-gated channel subfamily KQT member 2 (Rattus norvegicus), O88943 | CHO-K1 KCNQ2, FluxOR thallium flux fluorescence; hits give high values | B-score at 10 µM | 310,000 compounds, 0.54% hits;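 active = fluorescence ratio B-score at least 3 SD of library B-scores, with initial fluorescence B-score within 3 of them, cut at about 5.3 in these data; same plate scores as AID 2156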;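 also: B-score of peak minus minimum over baseline fluorescence ratio after K+ and Tl+ stimulus; positive B-score means potentiation of KCNQ2 with more thallium influx and brighter signal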
The depositor's hits bear a star; i = inactive; nt = no result shown. A selection: hits, their analogues and other compounds. The true share with any hit is near 1.6%.

SMILES	KCNQ2 inh	KCNQ2 enhance
S=C(NCc1ccc(Cl)cc1)NCc1ccccn1	i	nt
O=[N+]([O-])c1ccc(/C=N/Nc2nc(N3CCCCC3)nc(N3CCCCC3)n2)o1	-5.6*	-5.6
Cc1cccc(C(=O)NNC(=O)C(=O)NC(C)(C)C)c1	i	3.2
CC(C)CC(=O)NC(=S)N1CCN(c2ccc([N+](=O)[O-])cc2Cl)CC1	i	0.84
O=C(CCc1ccccc1)c1ccc2c(c1)OCCCO2	i	nt
COc1ccc(NC(=O)Cc2c(Sc3ccccc3)c3ccccc3n2C)cc1	-6.3*	-6.3
CC(C)=CCc1c(O)cc2c(c1O)C(=O)CC(c1ccccc1)O2 (centres undefined)	i	1
CCOc1c(C)cnc2c1c(=O)n(Cc1cccc(Cl)c1)c(=O)n2C	i	nt
COc1ccccc1C(=O)NC1CCN(C(=O)Nc2ccc(F)cc2)CC1	i	1.3
CC(C)(C)NC(=O)C(=O)NNC(=O)c1cccc(Br)c1	i	6.7*
O=C(Cc1ccc(Br)cc1)N1CCN(C(=O)c2ccco2)CC1	i	1.6
Cc1nc(SCC(=O)NC(C)(C)C)c2c(-c3cccs3)csc2n1	-6.2*	-6.2
CN1CCN(c2nnc(-c3ccccc3)c(-c3ccccc3)n2)CC1	i	1
O=C(Nc1cc(S(=O)(=O)N2CCOCC2)ccc1N1CCCC1)c1ccc2c(c1)S(=O)(=O)c1ccccc1C2=O	-5.9*	-5.9
O=c1c2ccccc2[nH]c(=S)n1C1CCCCC1	i	nt
CC(c1cccs1)N(C(=O)Nc1ccccc1)C1CCCCC1 (centres undefined)	-5.9*	-5.9
COc1cc(C(=O)Nc2nc(OC)c(-c3ccccc3)c(OC)n2)cc(OC)c1OC	i	0.82
COc1ccccc1N1CCN(/N=C/c2ccc([N+](=O)[O-])cc2)CC1	i	nt
COc1cccc(OCC(O)CN2CCN(c3ccccn3)CC2)c1 (centres undefined)	i	0.33
CCNC(=O)COc1ccc(/C=N/NC(=O)c2cccnc2)cc1OC	i	0.09
Clc1ccc(-c2nnc(-c3ccc(Br)cc3)c(N3CCSCC3)n2)cc1	-7*	-7
Cc1nnc2nc(-c3ccccc3)nc(-c3ccccc3)n12	i	nt
CCc1ccc(/C=C/C(=O)C2C(=O)c3ccccc3C2=O)cc1	i	3.5
NC(=O)c1ccccc1NC(=O)CCn1c(=S)oc2ccccc21	i	nt
S=C(NCc1ccco1)NC1CCCc2ccccc21 (centres undefined)	i	nt
SMILES	KCNQ2 inh	KCNQ2 enhance
COc1cccc(-c2nc(CS(=O)(=O)CC(=O)NCc3ccccc3)c(C)o2)c1	-5.9*	-5.9
O=C(Nc1ccccc1N1CCCC1)c1cc(S(=O)(=O)N2CCOCC2)ccc1Cl	-5.9*	-5.9
CC(=O)NNc1nc(-c2ccccc2)c2cc(Br)ccc2n1	i	nt
c1ccc2sc(SCc3ccc(-c4nnco4)cc3)nc2c1	-7.1*	-7.1
Cc1ccc(-c2nn(-c3ccccc3)cc2NC(=O)c2ccccc2)cc1	-5.7*	-5.7
CCOC(=O)Cn1c(COc2ccccc2OC)[n+](C)c2ccccc21	i	0.52
CCOC(=O)C1CCCN(S(=O)(=O)CCNC(=O)c2cccc(OC)c2)C1 (centres undefined)	i	nt
NS(=O)(=O)c1ccc(NC(=O)COC(=O)c2ccc(Cl)cc2[N+](=O)[O-])cc1	i	0.06
CCOC(=O)N1CCC(=NNC(=O)c2ccc(O)cc2)CC1	i	0.01
Cc1cc(C)cc(N(CCC#N)C(=O)CSC2=Nc3ccccc3C3CC=NN23)c1 (centres undefined)	-6.1*	-6.1
CN(C)S(=O)(=O)N1CCC(Oc2cccc(C(=O)N3CCCCCCC3)c2)CC1	i	nt
CCOC(=O)N1CCN(C(=O)CSc2nc(=O)n3ccccc3n2)CC1	i	0.11
COC(=O)CSc1nc2cc(OC)ccc2cc1C#N	i	0.06
COc1ccc(C2NC3=C(CCCC3)C(C#N)(C#N)C2(C#N)C#N)cc1 (centres undefined)	-5.8*	-5.8
COC(=O)c1ccc(-n2c(C)ccc2-c2ccccc2)cc1	-6.6*	-6.6
COC(=O)c1ccc(/C=N/N2CCN(Cc3ccc(C)cc3C)CC2)cc1	-7.8*	-7.8
CC(C)CN(C(=O)c1cccc(S(=O)(=O)N2CCN(C)CC2)c1)C1CCS(=O)(=O)C1 (centres undefined)	i	nt
COc1ccc(CCNC(=O)c2cc3c(cc2Cl)N2CCCCCC2=NS3(=O)=O)cc1	i	0.82
CC1CCCN(c2ccc3nncn3n2)C1 (centres undefined)	i	nt
CC(=O)Nc1ccc(NC(=O)c2ccccc2N(C)S(=O)(=O)c2ccccc2)cc1	i	nt
O=C(COc1ccccc1)NC(NC(=S)Nc1ccccc1O)C(Cl)(Cl)Cl (centres undefined)	-6.2*	-6.2
CC1CCCCN1S(=O)(=O)c1ccc2c(c1)CCN2C(=O)C1CC1 (centres undefined)	i	nt
Cc1ccc(C)c(N2CCN(C(=O)c3ccc(CS(=O)(=O)c4ccccc4C)o3)CC2)c1	-6.5*	-6.5
O=C(c1ccc(Br)cc1)N1CCC(C(=O)N2CCN(c3ccccc3)CC2)CC1	i	1.5
CN(c1cccc2cccnc12)S(=O)(=O)c1ccccc1	i	0.41
SMILES	KCNQ2 inh	KCNQ2 enhance
C/C(CCN1CCc2nc(-c3ccccc3)c(-c3ccccc3)cc2C1)=N\O[C@@H](C)c1cc(-c2c(C)cc(C)cc2C)no1	i	nt
CCCn1c(O)c(N=NC(=O)c2ccco2)c2ccccc21	i	11*
N#Cc1c(/N=C/c2cccnc2)sc2c1CCCC2	i	0.23
CCOP(=O)(OCC)C(Nc1ccc(C(=O)O)cc1)c1ccccc1 (centres undefined)	i	0.79
O=C1CSC(c2cccnc2)N1Cc1ccc(Cl)c(Cl)c1 (centres undefined)	i	2.3
COc1cccc2c1OCC/C2=N\NC(=O)COc1ccc(C)cc1	i	0.24
COc1ccc(CNC(=O)C(c2ccc(C)o2)N(Cc2cccs2)C(=O)Cc2cccs2)cc1 (centres undefined)	-6.4*	-6.4
O=c1cc(-c2ccccc2Cl)oc2c(NS(=O)(=O)c3ccccc3OC(F)(F)F)ccc(O)c12	i	nt
CCOC(=O)c1ccc(NC(=S)NNC(=O)c2cc(-c3cccnc3)nc3ccccc23)cc1	i	nt
Clc1cccc(CSc2nnc(-c3ccccn3)n2Cc2ccco2)c1	-6.7*	-6.7
CC(C)CC(C(=O)N1CCc2ccccc2C1)N1C(=O)c2ccccc2C1=O (centres undefined)	-6.5*	-6.5
O=C(c1ccc(Cl)c(S(=O)(=O)N2CCCC2)c1)N1CCN(c2ccccn2)CC1	i	0.71
CCc1nc2ccccc2c(C(=O)O)c1C	i	nt
Cc1ccc(NC(=O)c2ccc3c(c2)N(CC(=O)N2CCCCC2)C(=O)C(C)(C)O3)cc1	-7.9*	-7.9
CC(C)/C(=N/Nc1ccccc1[N+](=O)[O-])c1ccccc1	-6.4*	-6.4
CC(=O)N1CCc2c(sc3c2c(=O)n(Cc2ccccc2)c(=O)n3CC(=O)NCC2CCCO2)C1 (centres undefined)	i	nt
O=C(O)c1cc(S(=O)(=O)Nc2ccccc2Cc2ccccc2)ccc1Cl	-8.1*	-8.1
Cn1cccc1C(=O)OCc1ccc(C(C)(C)C)cc1	i	nt
O=c1c2ccccc2sc2ccc(C#CC3(O)CCCCC3)cc12	i	nt
Oc1ccc(N=Nc2ccccc2)o1	i	nt
